In all, about 30,000 compounds went through this assay and about 110 (0.37%) were called active. The entries come from a sample that favours actives as a whole. Unmarked numbers belong to inactive results.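 Rule for the calls: active = delta delta Cp rounded down to an integer at or above 3, about 3 SD of DMSO wells; inactive = the rest.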

The assay can be described thus: inhibitors of YB-1 gene expression, primary screen, cell-based, fluorescence (AID 434959).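 Note: higher means less YB-1 transcript or more CDIP transcript relative to DMSO.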 The note with it: U2OS, qRT-PCR YB-1 vs CDIP delta delta Cp, 16 h; hits give high values; zero = DMSO, each unit about twofold. On the technique in general: Real-time PCR tracks product formation cycle by cycle.
For the compound `N#C/C(=C\c1ccc(O)c(O)c1)C(N)=O`, the delta Cp (YB-1 minus CDIP) was -0.313.
In the case of `COc1ccc(OC)c(CCCc2cc(OC)ccc2OC)c1`, the delta Cp (YB-1 minus CDIP) was 10.3 (active).
In the case of `Cc1noc(C)c1NC(=O)Nc1ccc2c(c1)C(=O)N([C@@H](C)CO)C[C@@H](C)[C@H](CN(C)C(=O)NC(C)C)O2` it was -0.101.
Consider `C[C@@H]1CN([C@H](C)CO)C(=O)c2cc(NC(=O)CCCN(C)C)ccc2O[C@H]1CN(C)S(=O)(=O)c1ccc(Cl)cc1`, for which the delta Cp (YB-1 minus CDIP) was -0.394.
In the case of `C[C@H]1CN([C@@H](C)CO)C(=O)c2cccc(NC(=O)c3cnccn3)c2O[C@H]1CN(C)S(=O)(=O)c1cn(C)cn1` it was -0.0985.
In the case of `Cc1ccc(S(=O)(=O)N(C)C[C@@H]2Oc3ccc(NC(=O)NC4CCCCC4)cc3C(=O)N([C@@H](C)CO)C[C@H]2C)cc1` it was 0.362; in that of `C[C@H]1CN([C@@H](C)CO)C(=O)Cc2cc(NC(=O)Cn3cnnn3)ccc2O[C@H]1CN(C)Cc1ccc(C(=O)O)cc1`, -0.00589.
The figure for `COC(=O)C1=C(C)NC2=C(C(=O)CC(C)(C)C2)C1c1ccncc1` (centres undefined) is -0.233.
As to `C[C@@H]1CN([C@@H](C)CO)C(=O)Cc2cc(NC(=O)C3CCCCC3)ccc2O[C@@H]1CN(C)Cc1ccc(-c2ccccc2)cc1`, the delta Cp (YB-1 minus CDIP) was -0.443.
The figure for `COC(=O)[C@@]1(CCS(=O)(=O)c2ccccc2)N=C(c2ccc(OCCCO)cc2)O[C@H]1c1ccccc1N=[N+]=[N-]` is -0.253.
In the case of `Cc1ccc(-c2cn3c4c(sc3n2)CCCC4)cc1` it was 0.773; in that of `C[C@H]1CN([C@@H](C)CO)C(=O)c2cc(NS(=O)(=O)c3cccs3)ccc2O[C@@H]1CN(C)C(=O)Nc1cccc2ccccc12`, -0.308.
The figure for `C[C@H](CO)N1C[C@H](C)[C@H](CN(C)S(=O)(=O)c2ccccc2C#N)OCc2cn(nn2)CCCC1=O` is -0.329; for `C[C@@H]1CN([C@H](C)CO)C(=O)c2cc(NS(=O)(=O)c3ccccc3)ccc2O[C@H]1CN(C)S(=O)(=O)c1cccs1` it is 0.37.
Take `Cc1ccc(-c2c[n+](=O)c3c(n2[O-])CCC3)cc1`: the delta Cp (YB-1 minus CDIP) is -0.134.
For `Cc1noc(C)c1NC(=O)Nc1ccc2c(c1)CC(=O)N([C@@H](C)CO)C[C@@H](C)[C@@H](CN(C)C(=O)NC(C)C)O2`, the delta Cp (YB-1 minus CDIP) is 0.0713.
In the case of `O=C(CCCCCCC(=O)Nc1ccccc1O)N/N=C/c1ccc(C(F)(F)F)cc1` it was -0.34; in that of `COc1ccc(CN(C)C[C@@H]2Oc3c(NC(=O)C4CC4)cccc3C(=O)N([C@@H](C)CO)C[C@H]2C)cc1`, -0.213; in that of `COc1ccc(S(=O)(=O)N(C)C[C@H]2Oc3ccc(NC(=O)Nc4c(C)noc4C)cc3CC(=O)N([C@@H](C)CO)C[C@H]2C)cc1`, -0.281.
In the case of `COC(=O)CCCCCCC(=O)N/N=C/c1ccc(C(=O)O)cc1` it was -0.219; in that of `C[C@H](CO)N1C[C@H](C)[C@@H](CN(C)Cc2ccc(C(F)(F)F)cc2)Oc2ccc(NC(=O)CCC(F)(F)F)cc2C1=O`, -0.124.
The figure for `COc1ccc(NC(=O)O[C@H](c2ccc(OCCO)cc2)[C@@H](CCO)OC)cc1` is -1.3; for `COc1ccc(C#Cc2ccc3c(c2)[C@]2(C(=O)N3)[C@H](C(=O)N3CCc4cc(OC)c(OC)cc4C3)[C@H]3C(=O)O[C@H](c4ccccc4)[C@H](c4ccccc4)N3[C@@H]2c2ccc(O)cc2)cc1` it is 0.269; for `[N-]=[N+]=Nc1ccccc1C[C@@]1(C(=O)NCc2ccccc2)N=C(c2ccc(OCCCO)cc2)O[C@@H]1c1ccccc1` it is -0.629.
Regarding `C[C@H]1CN([C@@H](C)CO)C(=O)c2cc(NC(=O)NC3CCCCC3)ccc2O[C@@H]1CN(C)S(=O)(=O)c1cccs1`, the delta Cp (YB-1 minus CDIP) was 0.092.
Turning to `C[C@H](CO)N1C[C@H](C)[C@@H](CN(C)Cc2ccc(Cl)c(Cl)c2)Oc2c(NC(=O)C3CCCCC3)cccc2C1=O`, the delta Cp (YB-1 minus CDIP) is -0.923.
In the case of `C[C@@H]1CN([C@@H](C)CO)C(=O)CCCn2nncc2CO[C@H]1CN(C)Cc1ccc(C(F)(F)F)cc1` it was -0.415; in that of `COc1ccc(S(=O)(=O)Nc2ccc3c(c2)CC(=O)N([C@H](C)CO)C[C@H](C)[C@H](CN(C)C(=O)Nc2ccccc2)O3)cc1`, 0.185; in that of `Cc1noc(C)c1NC(=O)Nc1ccc2c(c1)C(=O)N([C@H](C)CO)C[C@H](C)[C@H](CN(C)Cc1ccc(-c3ccccc3)cc1)O2`, 0.364.
On to `C[C@H](CO)N1C[C@H](C)[C@H](CN(C)C(=O)NC2CCCCC2)Oc2c(NC(=O)c3nc4ccccc4s3)cccc2C1=O`, for which the delta Cp (YB-1 minus CDIP) was 0.116.
The figure for `CNC[C@H]1Oc2ccc(NS(=O)(=O)c3ccc(F)cc3)cc2C(=O)N([C@@H](C)CO)C[C@@H]1C` is -0.0588; for `NCCCC[C@@H]1NC(=O)[C@@H]2C[C@H](C(=O)NCc3ccc(F)cc3)[C@H](c3ccc(O)cc3)N2C1=O` it is 0.142; for `Cc1ccc(S(=O)(=O)N(C)C[C@H]2Oc3c(NC(=O)c4ccc(-c5nccs5)cc4)cccc3C(=O)N([C@H](C)CO)C[C@H]2C)cc1` it is -0.182.
With `Cc1ccc(S(=O)(=O)Nc2ccc3c(c2)C(=O)N([C@H](C)CO)C[C@H](C)[C@H](CN(C)S(=O)(=O)c2ccc(F)cc2)O3)cc1`, the delta Cp (YB-1 minus CDIP) was 0.151.
On to `O=C(/C=C/c1ccccc1)c1ccc(O[C@@H]2O[C@H](CO)[C@@H](O)[C@H](O)[C@H]2O)cc1O`, for which the delta Cp (YB-1 minus CDIP) was 0.0338.
The figure for `Cc1noc(C)c1S(=O)(=O)Nc1ccc2c(c1)CC(=O)N([C@H](C)CO)C[C@@H](C)[C@@H](CN(C)Cc1ccncc1)O2` is -0.237; for `C[C@H]1CN([C@@H](C)CO)C(=O)Cc2cc(N(C)C)ccc2O[C@@H]1CN(C)Cc1ccc(-c2ccccc2)cc1` it is 0.0659.
Take `COc1ccc(-c2cnc3c(c2)C(=O)N([C@H](C)CO)C[C@H](C)[C@H](CN(C)S(=O)(=O)c2ccccc2)O3)cc1`: the delta Cp (YB-1 minus CDIP) was 0.828.
The figure for `C[C@H](CO)N1C[C@H](C)[C@H](CN(C)C(=O)Nc2ccccc2)Oc2ccc(NC(=O)CCN3CCOCC3)cc2CC1=O` is -0.228.
In the case of `C[C@@H]1CN([C@H](C)CO)C(=O)Cc2cc(NC(=O)Cn3cnnn3)ccc2O[C@@H]1CN(C)S(=O)(=O)c1ccc(F)cc1` it was 0.145.
The figure for `Cc1ccc(S(=O)(=O)Nc2ccc3c(c2)C(=O)N([C@@H](C)CO)C[C@@H](C)[C@H](CN(C)CC2CC2)O3)cc1` is -0.0524; for `C[C@H](CO)N1C[C@H](C)[C@@H](CN(C)Cc2ccc3c(c2)OCO3)OCc2cnnn2CCCC1=O` it is -0.135; for `C[C@@H]1CN([C@H](C)CO)C(=O)c2cc(NC(=O)CCCN(C)C)ccc2O[C@H]1CN(C)Cc1ccc(C(=O)O)cc1` it is -0.213.
For the compound `O=C(NO)c1ccc(C(=O)N/N=C/c2ccc(Br)cc2)cc1`, the delta Cp (YB-1 minus CDIP) is -0.432.
The figure for `C[C@H]1CN([C@@H](C)CO)C(=O)Cc2cc(NS(=O)(=O)c3cccs3)ccc2O[C@H]1CN(C)Cc1ccncc1` is 0.635.
As for `Cc1noc(C)c1S(=O)(=O)N(C)C[C@H]1OCc2cn(nn2)CCCC(=O)N([C@H](C)CO)C[C@H]1C`, the delta Cp (YB-1 minus CDIP) is 0.0461.
The figure for `COc1ccc(CN(C)C[C@@H]2Oc3ccc(NS(=O)(=O)c4cn(C)cn4)cc3C(=O)N([C@@H](C)CO)C[C@@H]2C)cc1` is -0.246.
The figure for `C[C@H]1CN([C@@H](C)CO)C(=O)Cc2cc(NC(=O)C3CC3)ccc2O[C@H]1CN(C)S(=O)(=O)c1ccc(Cl)cc1` is 0.415; for `CC(=O)N1[C@@H](c2ccc(C)cc2)SC(C)(C)[C@@H]1C(=O)O` it is -0.179.
The figure for `Oc1cc2c(cc1O)CN(C(=S)NCCc1ccc(Cl)cc1)CCC2` is 0.367; for `Cc1noc(C)c1S(=O)(=O)Nc1ccc2c(c1)C(=O)N([C@@H](C)CO)C[C@H](C)[C@H](CN(C)Cc1ccc(C(=O)Nc3ccccc3N)cc1)O2` it is -0.223; for `COc1cc(OC)c(/C=N/NC(=O)CCCCCCC(=O)Nc2ccccc2O)c(OC)c1` it is -0.14.
Consider `C[C@H](CO)N1C[C@H](C)[C@@H](CN(C)S(=O)(=O)c2ccccc2)Oc2c(NS(=O)(=O)c3cn(C)cn3)cccc2C1=O`, for which the delta Cp (YB-1 minus CDIP) is 0.133.
Turning to `CC(C)(C)c1ccc(-c2[nH]nc(NC(=O)c3ccccc3Cl)c2Br)cc1`, the delta Cp (YB-1 minus CDIP) is 0.0133.
In the case of `C[C@@H]1CN([C@@H](C)CO)C(=O)c2cc(NC(=O)Cc3ccccc3)ccc2O[C@@H]1CN(C)S(=O)(=O)c1ccccc1` it was 0.109.
The figure for `C[C@@H]1CCCCO[C@H](CN(C)Cc2ccccc2)[C@@H](C)CN([C@H](C)CO)C(=O)c2cc(NS(C)(=O)=O)ccc2O1` is -0.038.
For `COCCOC(=O)N1C(=O)[C@@]2(c3cc(C#CCC(C(=O)OC)C(=O)OC)ccc31)[C@H](c1ccc(OCCO)cc1)N1[C@H](c3ccccc3)[C@H](c3ccccc3)OC(=O)[C@H]1[C@@H]2C(N)=O`, the delta Cp (YB-1 minus CDIP) was -0.585.
The figure for `C[C@H](CO)N1C[C@H](C)[C@H](CN(C)S(C)(=O)=O)Oc2ncc(C#CCN(C)C)cc2C1=O` is 0.217.
In the case of `C[C@H](CO)N1C[C@H](C)[C@H](CN(C)CC2CCCCC2)Oc2ccc(NC(=O)CCN3CCOCC3)cc2CC1=O` it was 0.315; in that of `C[C@H](CO)N1C[C@H](C)[C@H](CN(C)S(=O)(=O)c2ccc(C#N)cc2)Oc2ncc(-c3cccc(F)c3)cc2C1=O`, 0.397; in that of `Cc1cc(C(=O)Nc2cccc3c2O[C@@H](CN(C)C(=O)Nc2ccc4c(c2)OCO4)[C@H](C)CN([C@@H](C)CO)C3=O)n(C)n1`, -0.0832.
The figure for `COc1cc(CCC(=O)O)oc(=O)c1` is 0.941; for `C[C@@H]1CN([C@H](C)CO)C(=O)c2cccc(NC(=O)c3ccncc3)c2O[C@@H]1CN(C)C` it is -0.219; for `NC(=S)c1cnn2c(C(F)(F)F)cc(C(F)(F)F)nc12` it is 9.53 (active).

The values are drawn from PubChem BioAssay AID434959 (Broad Institute, 2010).
